Laboratory results taken from PubChem BioAssay (NCATS).
Records with an inconclusive call do not appear. Calls of active or inactive are those of the source. Unless noted, calls come from the whole dose curve.

Tests used:
[1] = qHTS for Inhibitors of the Functional Ribonucleoprotein Complex (vRNP) of Lassa (LASV) Arenavirus: LASV Primary Screen - GLuc reporter signal (AID 1347082; calls by dose curve; tested in HEK293 reporter line; note: series mostly up to about 57 µM; nearly all actives have a fitted effect of over 60% in size)
[2] = qHTS for Inhibitors of the Functional Ribonucleoprotein Complex (vRNP) of Lassa (LASV) Arenavirus: Viability assay - alamar blue signal for LASV Primary Screen (AID 1347083; calls by dose curve; tested in HEK293 reporter line; note: nearly all actives have a fitted effect of over 80% in size; note: potency is the fitted concentration of half-maximal effect)
[3] = qHTS for Inhibitors of the Functional Ribonucleoprotein Complex (vRNP) of Lymphocytic Choriomeningitis Arenaviruses (LCMV): Viability assay - alamar blue signal for LCMV Primary Screen (AID 1347085; calls by dose curve; tested in HEK293 reporter line; note: nearly all actives have a fitted effect of over 80% in size; note: potency is the fitted concentration of half-maximal effect)
[4] = molecular target: Nucleoprotein (Lymphocytic choriomeningitis virus (strain Armstrong)) (UniProt P09992); assay: qHTS for Inhibitors of the Functional Ribonucleoprotein Complex (vRNP) of Lymphocytic Choriomeningitis Arenaviruses (LCMV): LCMV Primary Screen - GLuc reporter signal (AID 1347086); note: series mostly up to about 57 µM; nearly all actives have a fitted effect of over 70% in size

Measured: Potency

Sequence of Nucleoprotein (Lymphocytic choriomeningitis virus (strain Armstrong)) (P09992 whole entry, looked up): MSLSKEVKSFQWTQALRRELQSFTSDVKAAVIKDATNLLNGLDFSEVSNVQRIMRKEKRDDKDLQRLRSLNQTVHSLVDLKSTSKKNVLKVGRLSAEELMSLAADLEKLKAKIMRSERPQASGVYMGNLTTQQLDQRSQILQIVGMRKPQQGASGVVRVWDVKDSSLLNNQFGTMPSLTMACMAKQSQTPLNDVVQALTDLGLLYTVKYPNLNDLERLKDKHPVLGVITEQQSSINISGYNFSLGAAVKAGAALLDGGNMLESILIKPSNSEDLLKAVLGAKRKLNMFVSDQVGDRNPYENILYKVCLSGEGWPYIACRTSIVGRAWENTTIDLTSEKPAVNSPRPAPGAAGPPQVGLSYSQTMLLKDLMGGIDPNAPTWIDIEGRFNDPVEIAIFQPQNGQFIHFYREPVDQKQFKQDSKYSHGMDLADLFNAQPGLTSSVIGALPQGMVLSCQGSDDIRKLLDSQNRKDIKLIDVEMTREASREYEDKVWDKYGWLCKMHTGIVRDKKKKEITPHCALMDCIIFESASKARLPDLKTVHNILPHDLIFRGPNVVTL

CC1(C)C[C@H]2C3=CCC4[C@@]5(C)CC[C@H](O)[C@](C)(CO)C5CC[C@@]4(C)[C@]3(C)C[C@H]3O[C@@H]1[C@H](O)[C@]32CO (stereo not given in full)
inactive: [1] | [2] | [3] | [4]

Cc1ccc2oc3ccccc3c(=O)c2c1
inactive: [1] | [2] | [3] | [4]

CCC1(CC)C(=O)NC(=O)N(c2ccccc2)C1=O
inactive: [1] | [2] | [3] | [4]

CC(C)(C)c1ccccc1
inactive: [1] | [2] | [3] | [4]

COC(=O)C1C(O)CC2CCC1N2C (stereo not given)
inactive: [1] | [2] | [3] | [4]

N#CC(=Cc1ccc(O)c(O)c1)C(=O)NCc1ccccc1
inactive: [1] | [2] | [3] | [4]

O=C1CCCCCCCCCCCCCCCO1
inactive: [1] | [2] | [3] | [4]

CC(C)=CCC/C(C)=C/COc1c2ccoc2cc2oc(=O)ccc12
inactive: [1] | [2] | [3] | [4]

O=C1C=C(C2OC(CO)C(O)C2O)C(=O)N1 (stereo not given)
inactive: [1] | [2] | [3] | [4]

COc1cc2c(c(OC)c1OC)-c1c(cc3c(c1OC)OCO3)CC(C)C(C)(O)C2OC(=O)c1ccccc1 (stereo not given)
inactive: [1] | [2] | [3] | [4]

C#CCCCCCCCCCCCc1ccco1
inactive: [1] | [2] | [3] | [4]

C=C1[C@@H](OC(C)=O)CC[C@]2(C)[C@@H]1C[C@@H]1C[C@H](OC(C)=O)C(C)=C([C@@H](OC(C)=O)[C@@H]2OC(C)=O)C1(C)C
inactive: [1] | [2] | [3] | [4]

CCCCCCCCCCCCCCCCC
inactive: [1] | [2] | [3] | [4]

CCCCCCCCCCOC(C)=O
inactive: [1] | [2] | [3] | [4]

OC[C@H]1O[C@@H](OC[C@H]2O[C@@H](O)[C@H](O)[C@@H](O)[C@@H]2O)[C@H](O)[C@@H](O)[C@@H]1O
inactive: [1] | [2] | [3] | [4]

N[C@@H](CSS(=O)(=O)O)C(=O)O
inactive: [1] | [2] | [3] | [4]

C/C=C\C/C=C/CCCCCCCCOC(C)=O
inactive: [1] | [2] | [3] | [4]

ON=Cc1ccnc2ccccc12
inactive: [1] | [2] | [3] | [4]

Cc1c[nH]c(C=C2C(=O)Nc3ccccc32)c1CCC(=O)O
inactive: [1] | [2] | [3] | [4]

CC(C)(O)C1CC[C@@](C)([C@@H]2CC[C@]3(C)[C@H]2[C@H](O)CC2[C@@]4(C)CCC(O)C(C)(C)C4C(OC4OC(CO)C(O)C(O)C4O[C@@H]4OCC(O)C(O)C4O)C[C@]23C)O1 (stereo not given in full)
inactive: [1] | [2] | [3] | [4]

Nc1nc(Cl)nc2c1ncn2[C@@H]1O[C@H](CO)[C@@H](O)[C@H]1F
active: [2] 2.17 µM | [3] 0.243 µM
inactive: [1] | [4]

COc1cc2c(c(OC)c1CC=C(C)C)C[C@H](c1ccc(O)cc1O)CO2
inactive: [1] | [2] | [3] | [4]

CCCCCCCCCCCC(C)=O
inactive: [1] | [2] | [3] | [4]

O=CC(O)C1OC(=O)C(O)C1O (stereo not given)
inactive: [1] | [2] | [3] | [4]

Cc1ccnc(N)c1
inactive: [1] | [2] | [3] | [4]

C[C@@H](O)CCCCn1c(=O)c2c(ncn2C)n(C)c1=O
inactive: [1] | [2] | [3] | [4]

COC(=O)C1(Cc2ccc(O)cc2)OC(=O)C(O)=C1c1ccc(O)cc1 (stereo not given)
inactive: [1] | [2] | [3] | [4]

CCCCC[C@H](O)C=C[C@H]1[C@H](O)CC(=O)[C@H]1CCCCCCC(=O)O
inactive: [1] | [2] | [3] | [4]

CCCCCCOC(=O)CCCCC
inactive: [1] | [2] | [3] | [4]

Cc1nc(C(N)=O)nc2ccccc12
inactive: [1] | [2] | [3] | [4]

O=c1oc(-c2ccc(O)c(O)c2)cc2cccc(O)c12
inactive: [1] | [2] | [3] | [4]

CCCC(=O)C(C)=O
inactive: [1] | [2] | [3] | [4]

COc1cc2oc(=O)ccc2cc1O
inactive: [1] | [2] | [3] | [4]

NC(C(=O)O)C1ON=C(Cl)C1O (stereo not given)
inactive: [1] | [2] | [3] | [4]

Cc1cnccn1
inactive: [1] | [2] | [3] | [4]

C=C1C2C[C@H](O)C(C)(C)[C@@]2(O)[C@H](O)C[C@]23C[C@@](C)(O)[C@H](CC[C@H]12)[C@H]3O (stereo not given in full)
inactive: [1] | [2] | [3] | [4]

COc1cccc(OC)c1
inactive: [1] | [2] | [3] | [4]

O=C1c2c(O)cc(O)cc2O[C@@]12c1c(cc(O)c3c1O[C@H](c1ccc(O)cc1)[C@@H](O)C3)O[C@@H]2c1ccc(O)cc1
inactive: [1] | [2] | [3] | [4]

C=C1C[C@]23CC[C@H]4C(CO)(CO)C[C@@H](O)C[C@@]4(C)[C@@H]2CC[C@H]1C3
inactive: [1] | [2] | [3] | [4]

c1ccc2c3c([nH]c2c1)C1(CCCCC1)NCC3
inactive: [1] | [2] | [3] | [4]

O=C(Nc1cccc(C(F)(F)F)c1)Nc1cc(S(=O)(=O)NC2CC2)ccc1-c1ccsc1
inactive: [1] | [2] | [3] | [4]

OCC(O)C(O)C(O)CO (stereo not given)
inactive: [1] | [2] | [3] | [4]

COC1C(O)C(CO)OC1n1cnc2c(=O)[nH]c(N)nc21 (stereo not given)
inactive: [1] | [2] | [3] | [4]

COc1cc2c(cc1OC)OC(C)(C)C=C2
inactive: [1] | [2] | [3] | [4]

Cc1c(-c2cccc3c(CCCOc4cccc5ccccc45)c(C(=O)O)n(Cc4cccnc4)c23)c(COc2ccc(N3CCN([S+](=O)([O-])N(C)C)CC3)cc2)nn1C
inactive: [1] | [2] | [3] | [4]

C[C@@H]1CC[C@@]23COC(=O)C2=CCC[C@@H]3[C@@]1(C)CC/C(=C/CO)CO
inactive: [1] | [2] | [3] | [4]

CC12CCC(C1)C(C)(C)C2=O (stereo not given)
inactive: [1] | [2] | [3] | [4]

CCCCc1nc2ccccc2[nH]1
inactive: [1] | [2] | [3] | [4]

C[C@H]1O[C@H](O[C@H]2[C@H](O)[C@@H](O)[C@@H](O[C@H]3[C@H](O)[C@@H](O)C(O)O[C@H]3CO)O[C@H]2CO)[C@H](O)[C@@H](O)[C@H]1N[C@H]1C=C(CO)[C@@H](O)[C@H](O)[C@@H]1O (stereo not given in full)
inactive: [1] | [2] | [3] | [4]

C=C[C@]1(C)C=C2C(=O)C[C@H]3C(C)(C)CCC[C@]3(C(=O)O)[C@@]2(O)CC1
inactive: [1] | [2] | [3] | [4]

CC1=CCCC(C)(C)C12CCC(C)O2 (stereo not given)
inactive: [1] | [2] | [3] | [4]

C=C1[C@@H]2C[C@]3(C(CC2=O)[C@]24C5C[C@H]3[C@H]2N(CC)C[C@]5(C)CC[C@@H]4O)[C@@H]1O (stereo not given in full)
inactive: [1] | [2] | [3] | [4]

CCCC/C=C/C=C\C=O
inactive: [1] | [2] | [3] | [4]

CC1=C(C=O)C(C)(C)CCC1
inactive: [1] | [2] | [3] | [4]

OCCC(O)CO (stereo not given)
inactive: [1] | [2] | [3] | [4]

CC(C)=CCC/C(C)=C/CC/C(C)=C/COc1ccc2ccc(=O)oc2c1
inactive: [1] | [2] | [3] | [4]

CC[C@]1(O)C[C@@H]2CN(CCc3c([nH]c4ccccc34)[C@@](C(=O)OC)(c3cc4c(cc3OC)N(C=O)[C@@H]3C45CCN4CC=C[C@](CC)([C@H]45)[C@@H](OC(C)=O)[C@]3(O)C(=O)OC)C2)C1 (stereo not given in full)
inactive: [1] | [2] | [3] | [4]

COc1ccc(CCNC(=O)/C=C\c2ccccc2)cc1OC
inactive: [1] | [2] | [3] | [4]

Cc1ccc(C(C)C)cc1O
inactive: [1] | [2] | [3] | [4]

Nc1ncnc2c1ncn2[C@H]1O[C@H](CO)[C@@H](O)[C@@H]1O
inactive: [1] | [2] | [3] | [4]
